A short description of assay [1]: ATG_CRE_CIS: Attagene CIS-FACTORIAL HepG2 Assay for human cAMP Responsive Element (CRE) binding protein 3 (AID 2282926). Particulars: HepG2 CRE cis-reporter, Attagene multiplexed mRNA; actives raise or lower the signal. A digest of the protocol:
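Transfected HepG2 were treated for 24 hours, then RNA was extracted and reporter cDNA amplified with sequence-specific primers. Labelled fragments were separated by capillary electrophoresis, and the CRE signal was fitted bidirectionally with DMSO as baseline.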

Assay [2] has as its target CCAAT/enhancer-binding protein beta (Homo sapiens) (UniProt P17676). The experiment in a line: ATG_C_EBP_CIS: Attagene CIS-FACTORIAL HepG2 Assay for human CCAAT/Enhancer Binding Protein (C/EBP) beta (AID 2282927). Particulars: HepG2 Attagene cis-factorial transcription factor reporter; actives raise or lower the signal. A digest of the protocol:
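Changes in reporter mRNA, rather than exogenous chimeric receptor activity, reflect native C/EBP signalling in transfected HepG2 cells dosed for 24 h; transcripts are detected by RT-PCR and capillary electrophoresis.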

The nature of assay [3]: ATG_CMV_CIS: Attagene CIS-FACTORIAL HepG2 Assay for human CMV (Internal Marker) (AID 2282928).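 Note: endpoint acts as a background internal control marker rather than a target.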 Particulars: HepG2 CMV promoter reporter, transcription factor profiling; actives raise or lower the signal. A digest of the protocol:
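HepG2 cells transiently transfected with multiple cis-regulated reporter units; 24 h compound exposure. Reporter mRNA quantified by RT-PCR, 6-FAM primer-extension labeling, HpaI digestion and capillary electrophoresis; bidirectional fitting against DMSO baseline.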

A short description of assay [4]: ATG_DR4_LXR_CIS: Attagene CIS-FACTORIAL HepG2 Assay for human Liver X Receptor (LXR), DR4 submotif (AID 2282929). To be noted: HepG2 Attagene DR4 cis-reporter, mRNA transcription; actives raise or lower the signal. Put shortly:
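After transient transfection with multiplexed cis-promoter reporter units, HepG2 cells received test chemicals for 24 h. Reporter mRNA induction, detected by fluorescence after RT-PCR and capillary electrophoresis, was scored relative to DMSO.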

The target in assay [5] is Aryl hydrocarbon receptor (Homo sapiens) (UniProt P35869). The experiment in a line: ATG_Ahr_CIS: Attagene CIS-FACTORIAL HepG2 Assay for human Aryl Hydrocarbon Receptor (Ahr) (AID 2282930). Particulars: HepG2 AhR cis-factorial reporter transcription; actives raise or lower the signal. Put shortly: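 HepG2, transient MRTU (cis) transfection, 24 h exposure. RNA → cDNA → PCR → 6-FAM primer extension → HpaI 2 h 37 C → CE. Fit: bidirectional, DMSO baseline.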
Chain of Aryl hydrocarbon receptor (Homo sapiens) (P35869 whole entry, looked up): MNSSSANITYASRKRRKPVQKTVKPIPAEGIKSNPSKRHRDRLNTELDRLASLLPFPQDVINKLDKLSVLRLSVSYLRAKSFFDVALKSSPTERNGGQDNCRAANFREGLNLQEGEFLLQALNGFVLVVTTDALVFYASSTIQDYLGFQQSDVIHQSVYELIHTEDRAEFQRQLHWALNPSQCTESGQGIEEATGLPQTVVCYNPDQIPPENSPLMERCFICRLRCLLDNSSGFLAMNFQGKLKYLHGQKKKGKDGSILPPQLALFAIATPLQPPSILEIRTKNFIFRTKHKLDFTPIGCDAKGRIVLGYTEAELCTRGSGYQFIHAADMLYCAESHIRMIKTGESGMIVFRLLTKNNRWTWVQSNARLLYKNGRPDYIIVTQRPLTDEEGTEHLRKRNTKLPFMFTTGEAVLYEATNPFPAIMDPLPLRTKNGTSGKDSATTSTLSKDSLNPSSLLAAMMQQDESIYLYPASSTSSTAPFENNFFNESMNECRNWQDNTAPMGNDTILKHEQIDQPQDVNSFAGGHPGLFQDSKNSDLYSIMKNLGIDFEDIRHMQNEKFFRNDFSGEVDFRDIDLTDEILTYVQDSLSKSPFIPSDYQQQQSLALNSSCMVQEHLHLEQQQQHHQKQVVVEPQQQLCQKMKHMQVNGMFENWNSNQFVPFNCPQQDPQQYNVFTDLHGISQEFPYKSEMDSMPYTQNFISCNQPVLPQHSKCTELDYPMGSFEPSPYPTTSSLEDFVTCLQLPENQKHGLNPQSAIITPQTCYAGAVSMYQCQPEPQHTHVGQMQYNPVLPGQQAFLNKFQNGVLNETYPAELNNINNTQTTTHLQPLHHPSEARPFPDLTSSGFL

Assay [6] is described as follows: ATG_AP_1_CIS: Attagene CIS-FACTORIAL HepG2 Assay for human Activator Protein 1 (AP-1) (AID 2282931). Particulars: HepG2 Attagene cis-factorial AP-1 reporter mRNA; actives raise or lower the signal. A digest of the protocol:
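After 24 h incubation with test chemical, RNA from transfected HepG2 cells was reverse-transcribed, amplified, fluorescently labelled and digested before capillary electrophoresis. Reporters were driven by cis-regulatory promoters; activity fitted bidirectionally versus DMSO.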

Assay [7] is described as follows: ATG_AP_2_CIS: Attagene CIS-FACTORIAL HepG2 Assay for human Activator Protein 2 (AP-2) (AID 2282932). Particulars: HepG2 AP-2 cis-reporter, Attagene transcription factor profiling; actives raise or lower the signal. Put shortly: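 HepG2, transient MRTU transfection, cis-regulated reporters; 24 h compound exposure; RNA isolated, RT-PCR, 6-FAM labelling, HpaI digest, CE fluorescence. DMSO = negative control/baseline, bidirectional fit.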

Assay [8] in a line: ATG_BRE_CIS: Attagene CIS-FACTORIAL HepG2 Assay for human Bone Morphogenetic Protein (BMP) Response Element (BRE) (AID 2282933). Particulars: HepG2 BMP response element reporter, Attagene transcription factor profiling; actives raise or lower the signal. Put shortly:
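A HepG2 multiplex reporter system measured inducible reporter mRNA 24 h post-dosing. Detection: RT-PCR, 6-FAM primer extension, HpaI digestion, capillary electrophoresis. Activity fitted bidirectionally relative to DMSO.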

For assay [9], the target named is Retinoic acid receptor alpha (Homo sapiens) (UniProt P10276). The experiment in a line: ATG_DR5_RAR_CIS: Attagene CIS-FACTORIAL HepG2 Assay for human Retinoic Acid Receptor Alpha (RARE), DR5 submotif (AID 2282934).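 For AC50: reporter responds to endogenous RAR alpha beta and gamma in HepG2 not RARA alone.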 Particulars: HepG2 Attagene cis-factorial RARE DR5 reporter, mRNA; actives raise or lower the signal. A digest of the protocol: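 HepG2, transient cis-reporter transfection, 24 h exposure. mRNA readout: RT-PCR, FAM label, HpaI cut, capillary electrophoresis. DMSO baseline, gain/loss fitting.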
Chain of Retinoic acid receptor alpha (Homo sapiens) (P10276 whole entry, looked up): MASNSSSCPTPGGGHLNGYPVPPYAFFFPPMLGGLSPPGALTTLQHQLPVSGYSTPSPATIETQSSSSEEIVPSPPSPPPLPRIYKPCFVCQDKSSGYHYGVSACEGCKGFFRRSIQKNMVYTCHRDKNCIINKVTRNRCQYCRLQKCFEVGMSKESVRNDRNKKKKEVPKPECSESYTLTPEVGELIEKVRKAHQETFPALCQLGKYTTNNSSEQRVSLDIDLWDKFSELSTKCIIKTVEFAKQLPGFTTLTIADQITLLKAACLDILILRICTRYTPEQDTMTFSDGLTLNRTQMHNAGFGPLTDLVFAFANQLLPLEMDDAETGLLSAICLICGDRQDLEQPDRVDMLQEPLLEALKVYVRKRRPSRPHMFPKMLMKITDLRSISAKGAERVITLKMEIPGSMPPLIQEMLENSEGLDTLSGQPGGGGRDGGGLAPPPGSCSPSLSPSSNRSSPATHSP

In assay [10] the target is Transcription factor E2F1 (Homo sapiens) (UniProt Q01094). The assay is described as follows: ATG_E2F_CIS: Attagene CIS-FACTORIAL HepG2 Assay for human E2F Transcription Factor 1 (AID 2282935). Particulars: HepG2 Attagene cis-reporter, E2F reporter RNA transcripts; actives raise or lower the signal. Put shortly: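 Cis-element reporter mRNA induction in transiently transfected HepG2, 24 h exposure. Activity fitted in both directions relative to DMSO negative control.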
Chain of Transcription factor E2F1 (Homo sapiens) (Q01094 whole entry, looked up): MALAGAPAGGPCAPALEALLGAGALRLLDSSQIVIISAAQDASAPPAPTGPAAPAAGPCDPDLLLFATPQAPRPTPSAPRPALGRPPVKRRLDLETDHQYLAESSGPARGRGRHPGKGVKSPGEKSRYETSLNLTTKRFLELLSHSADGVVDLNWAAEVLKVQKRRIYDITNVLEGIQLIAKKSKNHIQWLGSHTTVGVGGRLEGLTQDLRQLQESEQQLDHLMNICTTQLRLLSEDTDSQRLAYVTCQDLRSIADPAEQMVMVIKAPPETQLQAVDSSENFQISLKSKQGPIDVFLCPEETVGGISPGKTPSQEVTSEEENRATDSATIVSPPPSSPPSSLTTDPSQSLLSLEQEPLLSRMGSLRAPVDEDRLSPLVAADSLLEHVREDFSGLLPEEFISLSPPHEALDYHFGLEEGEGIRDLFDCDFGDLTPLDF

Assay [11] can be described thus: ATG_E_Box_CIS: Attagene CIS-FACTORIAL HepG2 Assay for human Enhancer Box (E-box) (AID 2282936). To be noted: HepG2 E-box cis-reporter transcription, actives raise or lower the signal. A digest of the protocol:
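Cells: HepG2 (human liver), transient MRTU transfection. Exposure 24 h. RNA → oligo(dT) RT → PCR → 6-FAM label → HpaI → CE. Activity fitted both directions relative to DMSO.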

The nature of assay [12]: ATG_M_61_CIS: Attagene CIS-FACTORIAL HepG2 Assay for M61 Transcription Factor (Internal Marker) (AID 2282937). Particulars: HepG2 Attagene CIS-FACTORIAL M61 internal marker reporter; actives raise or lower the signal. Put shortly: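 Using transiently transfected HepG2 liver cells, reporter transcript levels were assessed 24 h post-dosing by RT-PCR and capillary electrophoresis. Changes in either direction were fitted relative to DMSO controls.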

The nature of assay [13]: ATG_EGR_CIS: Attagene CIS-FACTORIAL HepG2 Assay for human Early Growth Response 1 (EGR1) (AID 2282938). To be noted: HepG2 Attagene CIS-FACTORIAL EGR reporter mRNA; actives raise or lower the signal. A digest of the protocol:
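Fluorescent capillary-electrophoresis signal of reporter cDNA fragments serves as read-out. HepG2 cells bear transiently transfected cis-promoter reporter units and are exposed 24 h; gain- or loss-of-signal is fitted against DMSO.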

A short description of assay [14]: ATG_M_19_CIS: Attagene CIS-FACTORIAL HepG2 Assay for M19 Transcription Factor (Internal Marker) (AID 2282939). Particulars: HepG2 Attagene CIS-FACTORIAL M19 internal marker reporter; actives raise or lower the signal. A digest of the protocol:
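Chemical-treated HepG2 (24 h) with MRTU constructs; reporter transcripts detected by fluorescent RT-PCR fragment analysis on capillary electrophoresis. Internal background marker, DMSO as baseline.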

A short description of assay [15]: ATG_ERE_CIS: Attagene CIS-FACTORIAL HepG2 Assay for Estrogen Response Element (ERE) (AID 2282940). To be noted: HepG2 ERE cis-reporter, Attagene RNA transcript; actives raise or lower the signal. Put shortly: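 Human liver cells (HepG2) bearing transiently transfected, promoter-regulated reporter units were exposed 24 h. Reporter mRNA induction was detected by capillary electrophoresis of labelled RT-PCR products and fitted bidirectionally to DMSO.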

A short description of assay [16]: ATG_Ets_CIS: Attagene CIS-FACTORIAL HepG2 Assay for human Erythroblast Transformation Specific (ETS) (AID 2282941). Particulars: HepG2 ETS cis-reporter transcription, actives raise or lower the signal. Put shortly:
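HepG2 cells transiently transfected with cis-promoter reporter transcription units were dosed for 24 h; reporter mRNA was measured by RT-PCR, 6-FAM primer extension, HpaI digestion and capillary electrophoresis, with bidirectional fitting against DMSO baseline.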

The target in assay [17] is Hepatocyte nuclear factor 3-beta (Homo sapiens) (UniProt Q9Y261). The experiment in a line: ATG_FoxA2_CIS: Attagene CIS-FACTORIAL HepG2 Assay for human Forkhead box A2 (FOXA2) (AID 2282942). To be noted: HepG2 cis-reporter transcription factor activity, 24 h; actives raise or lower the signal. A digest of the protocol: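 Fluorescence signal of reporter cDNA fragments, separated by capillary electrophoresis, reflects endogenous transcription factor activity in transfected HepG2 after 24 h. Both increases and decreases fitted against DMSO.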
Chain of Hepatocyte nuclear factor 3-beta (Homo sapiens) (Q9Y261 whole entry, looked up, the tested form may be a part): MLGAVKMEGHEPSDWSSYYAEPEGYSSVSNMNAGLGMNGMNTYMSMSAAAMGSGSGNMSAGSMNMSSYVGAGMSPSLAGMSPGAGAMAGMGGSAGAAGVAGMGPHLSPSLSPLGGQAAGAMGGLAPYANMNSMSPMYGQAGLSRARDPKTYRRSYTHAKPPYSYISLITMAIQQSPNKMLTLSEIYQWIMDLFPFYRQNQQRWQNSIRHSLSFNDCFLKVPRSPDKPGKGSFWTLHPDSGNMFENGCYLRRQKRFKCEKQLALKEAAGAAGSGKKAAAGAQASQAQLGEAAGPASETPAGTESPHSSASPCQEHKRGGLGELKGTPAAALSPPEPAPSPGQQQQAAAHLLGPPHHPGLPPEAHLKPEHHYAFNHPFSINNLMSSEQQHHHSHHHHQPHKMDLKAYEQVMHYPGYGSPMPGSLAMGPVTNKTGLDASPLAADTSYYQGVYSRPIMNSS

Assay [18] in a line: ATG_FoxO_CIS: Attagene CIS-FACTORIAL HepG2 Assay for human Forkhead box O (FoxO) (AID 2282943). Particulars: HepG2 Attagene cis-reporter, FoxO element, mRNA; actives raise or lower the signal. A digest of the protocol:
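Human hepatoma HepG2 cells carry transiently introduced reporter transcription units controlled by cis promoter elements. Chemical treatment lasted 24 h, and mRNA signal was compared with DMSO.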

Assay [19] can be described thus: ATG_GATA_CIS: Attagene CIS-FACTORIAL HepG2 Assay for human GATA Binding Protein (AID 2282944). Particulars: HepG2 GATA cis-element reporter, Attagene multiplex mRNA; actives raise or lower the signal. A digest of the protocol:
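Transfected cis-reporter HepG2 cells were treated with chemicals for 24 hours. Total RNA was then converted to cDNA, amplified with reporter-specific primers and analysed by fluorescent capillary electrophoresis, using DMSO-treated wells as baseline.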

A short description of assay [20]: ATG_GLI_CIS: Attagene CIS-FACTORIAL HepG2 Assay for human Zinc Finger Protein GLI1 (AID 2282945). To be noted: HepG2, Attagene cis-factorial reporter mRNA, GLI element; actives raise or lower the signal. A digest of the protocol:
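Bidirectional curve fits relative to DMSO, using reporter mRNA levels from RT-PCR plus capillary electrophoresis. Cells were HepG2 transiently carrying cis-regulated reporter constructs, harvested 24 h after dosing.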

The values that follow come from PubChem BioAssay (EPA / NIEHS).

“And” between values parts separate entries of the source, which are not always exact repeats. Equal values may be shown once. Some structures have more than one record in an assay (separate samples or runs), and their calls can disagree. The source made the active and inactive calls. Rule for the calls: active = hit-call score of the fitted dose curve at least 0.9, where 1 is the maximum; inactive = score below 0.9.

Chain of CCAAT/enhancer-binding protein beta (Homo sapiens) (P17676 whole entry, looked up): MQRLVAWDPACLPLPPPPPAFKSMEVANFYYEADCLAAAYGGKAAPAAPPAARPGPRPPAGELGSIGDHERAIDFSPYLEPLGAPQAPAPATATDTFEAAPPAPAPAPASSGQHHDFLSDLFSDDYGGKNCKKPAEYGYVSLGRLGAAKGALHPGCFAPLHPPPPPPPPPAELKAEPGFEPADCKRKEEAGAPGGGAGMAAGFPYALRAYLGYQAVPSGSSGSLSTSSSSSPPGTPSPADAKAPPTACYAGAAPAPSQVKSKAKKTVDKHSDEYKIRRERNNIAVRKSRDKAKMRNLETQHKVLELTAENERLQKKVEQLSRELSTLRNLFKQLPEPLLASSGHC

In general, AC50 refers to the midpoint of the concentration-response curve, whichever way the signal moves. `Cc1oc2c(NC(=O)c3c(Cl)cccc3Cl)cccc2c1C(C)(C)O`: the result in assay [1], in assay [2], in assay [4], in assay [7], in assay [10] and in [11] was inactive. In addition, the result in assay [12], in assay [14], in assay [15], in assay [16], in [18] and in [19] was inactive. Besides, the outcome in assay [20] was inactive. Further, the AC50 in assay [3] was 6.16 µM (active); in [5] it was 4.28 µM (active); in assay [6], 38 µM (active); in [8], 152 µM (active); in assay [9], 3.06 µM (active); in [13] it was 47.6 µM (active). Moreover, the AC50 in assay [17] is 27.3 µM (active).

As to `Cc1cccc2ccccc12`, the call in assay [1], in assay [2], in assay [3], in assay [4], in [5] and in assay [6] was inactive. For the same compound, the call in assay [7], in assay [8], in assay [9], in [10], in assay [11] and in [12] was inactive. Moreover, the result in [13], in assay [14], in assay [15], in assay [16], in assay [17] and in [18] was inactive. Also, the result in assay [19] and in [20] was inactive. For the same compound, the AC50 in assay [15] is 76.8 µM (active).

In the case of `Cc1occc1C(=O)Nc1ccc(C(=O)N2CCC(F)(F)/C(=C\C(=O)N3CCC(N4CCCCC4)CC3)c3ccccc32)cc1`, the compound was called inactive in [1], in assay [2], in [3], in assay [6], in assay [7] and in assay [9]. The call in [10], in assay [12], in assay [14], in assay [15] and in [20] was inactive. The AC50 in [4] was 50.3 µM (active); in assay [5] it was 12.3 µM (active); in assay [8], 13.2 µM (active); in assay [11] it was 27.4 µM (active); in assay [13], 34.5 µM (active); in assay [16], 55.9 µM (active). Besides, the results for the AC50 in assay [17] and in assay [19] were 34.5 µM (active) and 46.7 µM (active), respectively.

Turning to `CCN(Cc1cccc(S(=O)(=O)O)c1)c1ccc(C(=C2C=CC(=[N+](CC)Cc3cccc(S(=O)(=O)O)c3)C=C2)c2ccccc2S(=O)(=O)[O-])cc1`, the compound was classed as inactive in assay [1], in [2], in assay [3], in [4], in [5] and in assay [6]. In addition, the result in assay [7], in assay [8], in assay [9], in [10], in assay [11] and in [12] was inactive. Also, the call in assay [13], in assay [14], in assay [15], in assay [16], in assay [17] and in assay [19] was inactive. Also, the outcome in assay [20] was inactive.

With `CC/C(=C(/CC)c1ccc(O)cc1)c1ccc(O)cc1`, the AC50 was 15.9 µM (active) in [1]; 18 µM (active) and 15.4 µM (active) in assay [3]; 7.89 µM (active) [middle of 4 runs] in assay [4]; 13.8 µM (active) and 11.1 µM (active) and 14.4 µM (active) in assay [6]. Also, the compound was classed as inactive in assay [1], in assay [2], in assay [3], in assay [4], in assay [6] and in assay [7]. Further, the outcome in assay [8], in [10], in assay [11], in assay [12], in [13] and in [14] was inactive. For the same compound, the result in assay [16], in assay [17], in [19] and in [20] was inactive.

In the case of `OC12N=C(c3ccccc3)SC1Cc1cc(Cl)ccc12` (centres undefined), the result in [1], in assay [2], in assay [3], in assay [4], in assay [7] and in assay [8] was inactive. For the same compound, the outcome in [9], in assay [10], in assay [11], in assay [12], in assay [13] and in assay [14] was inactive. Further, the result in assay [16], in [17], in [18], in assay [19] and in [20] was inactive. The AC50 in assay [5] is 2.32 µM (active); in assay [6], 3.8 µM (active); in assay [15] it was 1.16 µM (active).
